Results on 93 compounds are retold here after PubChem BioAssay AID1259374 (The Scripps Research Institute Molecular Screening Center, 2018).

SMILES strings stand for the structures. Among all 650,000 compounds or so, about 5,900 (0.91%) were called active. This is one part of a sample in which actives are shown more often than they occur. Unmarked numbers belong to inactive results. No stated cut-off is given here; in the data, active means inhibition above about 50%; inactive means the rest.

For this experiment, the target named is Microphthalmia-associated transcription factor (Homo sapiens) (UniProt O75030). As to the kind of experiment: MITF inhibitors, primary screen, biochemical, AlphaScreen, human (AID 1259374).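 Further: 0% = vehicle wells with protein.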 Particulars: AlphaScreen MITF homodimerization, bead proximity signal; at 2.6 µM; stronger effect = higher value.
Sequence of Microphthalmia-associated transcription factor (Homo sapiens) (O75030 whole entry, looked up): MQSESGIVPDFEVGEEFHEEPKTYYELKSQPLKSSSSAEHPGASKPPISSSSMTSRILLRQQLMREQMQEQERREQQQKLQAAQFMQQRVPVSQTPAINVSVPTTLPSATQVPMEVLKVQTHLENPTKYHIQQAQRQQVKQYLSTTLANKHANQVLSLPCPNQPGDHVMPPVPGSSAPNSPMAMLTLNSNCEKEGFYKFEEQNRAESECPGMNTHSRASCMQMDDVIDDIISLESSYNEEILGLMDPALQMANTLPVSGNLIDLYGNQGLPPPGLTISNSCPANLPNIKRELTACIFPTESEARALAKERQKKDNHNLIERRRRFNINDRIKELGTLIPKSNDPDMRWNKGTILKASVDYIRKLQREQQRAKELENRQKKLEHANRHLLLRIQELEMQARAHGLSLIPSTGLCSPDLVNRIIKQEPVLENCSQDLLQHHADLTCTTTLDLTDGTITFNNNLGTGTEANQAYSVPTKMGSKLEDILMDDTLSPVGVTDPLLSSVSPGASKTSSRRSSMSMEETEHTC
As usually defined, the inhibition is the drop in the measured response relative to a control, in per cent. Regarding `CCC1CCCCN1Cc1c(O)ccc2c(=O)c(Oc3ccc(OC)cc3)c(C(F)(F)F)oc12` (stereo not drawn), the inhibition was -1.92%. Under `COc1ccc(C(=O)Oc2ccc3c(c2)C(C)=CC(C)(C)N3C(=O)c2ccc(OC)cc2)cc1` stands 8.97%. To `CN(C(=O)c1ccccc1)c1cccc(N)c1` belongs -4.8%; to `CC(C)(C)n1nnnc1C(c1ccc2ncccc2c1)N1CCSCC1` (stereo not drawn), 65.2% (active). To `O=C(Nc1cncc(-c2ccncc2)c1)C1COc2ccccc2O1` (stereo not drawn) belongs 17.1%; to `CC(C)(C)c1ccc(OCC(=O)OCC(=O)Nc2sc3c(c2C(N)=O)CCC3)cc1`, 0.98%.

Take `C=CCc1ccc(OCCN2CC(C)OC(C)C2)c(OC)c1` (stereo not drawn): the inhibition was 34.3%.

Take `O=C(O)C1C2C=CC(O2)C1C(=O)Nc1nccs1` (stereo not drawn): the inhibition was 81.7% (active). To `Cc1cc(C)n2c(SCc3nc4sc(C)c(C)c4c(=O)[nH]3)nnc2n1` belongs 7.98%.

`COc1cc(CN2CCN(C3CCCC3)C(CCO)C2)cc(OC)c1OC` (stereo not drawn): the inhibition is -4.18%. Under `COc1cccc(/C=N\NC(=O)CN2CCN(C)CC2)c1` stands -8.3%. Under `CNc1ccccc1C(=O)OCc1ccc([N+](=O)[O-])cc1Cl` stands 12.5%; under `CC(Nc1ccc(-c2cccc(C=O)c2)cn1)c1ccc(F)cc1` (stereo not drawn), 7.6%. To `CC(C)NC(=O)Nc1ccc(CN2CCN(C)CC2)cc1` belongs -5.21%; to `CCS(=O)(=O)N1CCC(c2nnc(C3CC3)s2)CC1`, 1.6%. As for `Cc1cc(-n2c(C)nc3ccccc3c2=O)ccc1NS(=O)(=O)c1ccccc1`, the inhibition is -5.82%.

Take `Cc1cccc(CSc2n[nH]c(=O)[nH]c2=O)c1`: the inhibition is 58.5% (active).

Turning to `N#Cc1ccc(OCC(=O)Nc2ccccc2Cl)cc1`, the inhibition was 12.2%.

`CN(c1ccccc1)S(=O)(=O)c1ccc(C(=O)N2CCc3ccccc32)cc1`: the inhibition is -6.36%. `COc1ccc(Br)cc1CN1CCN(C(=O)c2cccnc2)CC1`: the inhibition was 88.2% (active). Under `O=C(NC1CCCCCC1)C1CCN(S(=O)(=O)c2cccc3nsnc23)CC1` stands -4.57%; under `CCOC(=O)N1CCN(Cc2cc(Br)c(OC)cc2OC)CC1`, 8.78%.

Turning to `O=C(CSc1ncnc2nc[nH]c12)c1ccc(O)c(O)c1`, the inhibition was 82.1% (active). For the compound `CCNc1cc(Nc2ccccc2)c2c3c(onc13)-c1ccccc1C2=O`, the inhibition was 15.1%. To `COc1ccc(Nc2cc(N3CCN(c4ncccn4)CC3)c3noc4c3c2C(=O)c2ccccc2-4)cc1` belongs 0.37%. To `O=C(NCCc1ccccc1)c1c[nH]c2ccc(S(=O)(=O)N3CCc4ccccc43)cc2c1=O` belongs 5.29%; to `Cc1cc(C)c(NC(=O)CNC(C)(C)C)c(C)c1`, -3.53%; to `COc1ccc(CN2CCN(Cc3ccccc3C)CC2)c(OC)c1OC`, 56.1% (active). To `O=C1c2ccccc2C(O)N1Cc1ccccc1` (stereo not drawn) belongs 3.72%; to `OC[C@@H]1CCCN1Cc1nc(-c2ccccn2)no1`, 7.1%. Take `CN(C)CC(C)(C)CNCc1nnc(-c2ccccc2)o1`: the inhibition was 56.2% (active). To `O=C1OC(c2ccc(F)cc2)=N/C1=C/c1ccc([N+](=O)[O-])cc1` belongs 5.42%. To `COc1cccc(CN2CCN(C/C=C/c3ccccc3)CC2)c1OC` belongs 63.1% (active); to `CC(C)CO/N=C1\C[C@@H](O)[C@@H](O)[C@@H]2[C@@H]3C(=O)N(C[C@@H]4CCCO4)C(=O)[C@@H]3CC[C@@H]12`, -23%. Under `CN(C)c1cccc(Nc2nccc(Nc3ccccc3)n2)c1` stands -2.6%.

For `CC1CN(Cc2ccc3ccccc3c2)CC(C)O1` (stereo not drawn), the inhibition was 1.44%. Under `O=C(OCCN=C1NS(=O)(=O)c2ccccc21)c1ccc([N+](=O)[O-])cc1` stands -14%; under `CS(=O)(=O)Nc1ccc(C(=O)Nc2ccc(Br)c(Cl)c2)cc1`, 11.7%; under `CCC(C(=O)N1CCN(C(=O)C(CC)c2ccccc2)CC1)c1ccccc1` (stereo not drawn), 6.26%.

Regarding `O=S(=O)(c1ccc2ccccc2c1)N1CCN(CC2CC3C=CC2C3)CC1` (stereo not drawn), the inhibition was -6.53%. Under `COc1cccc(-c2ncnn2-c2sc3c(c2C#N)CCCCC3)c1` stands 63.4% (active); under `O=C1N[C@H](Cc2ccccc2)C(=O)N2CCN(C(=O)Oc3ccccc3)C[C@H]12`, -5.43%.

As for `CCOc1ccc(CN2CCN(Cc3cc(OC)ccc3O)CC2)cc1`, the inhibition was 20.6%. For `COc1ccc(C(=O)N2CCCCO2)cc1OC1CCN(C(C)=O)CC1`, the inhibition is 2.51%. Under `Cc1nn(C(=O)N2CCOCC2)c(C)c1Br` stands 13.6%. As for `CN1CCN(CCC(=O)N/N=C/c2ccsc2)CC1`, the inhibition was 53.5% (active). As for `Brc1cccc(CN2CCN(Cc3cccnc3)CC2)c1`, the inhibition is 77.7% (active). To `O=C1c2ccccc2-c2ccc(-c3nc(-c4ccccc4)[nH]c3-c3ccccc3)cc21` belongs -1.27%; to `COc1ccccc1NC(=O)Cn1cnc2sc(C(=O)Nc3nc4ccc(Br)cc4s3)c(C)c2c1=O`, 17.9%; to `COc1ccccc1N1CCN(S(=O)(=O)c2ccccc2[N+](=O)[O-])CC1`, -2.42%. With `O=C(NCc1ccccc1)c1ccc2c(c1)nc(SCc1ccc([N+](=O)[O-])cc1)n1c3ccccc3nc21`, the inhibition was 13.9%. To `O=S(=O)(NCC(c1ccc2c(c1)OCO2)N1CCOCC1)c1cccs1` (stereo not drawn) belongs 1.27%; to `COCCCn1c(SCC(=O)NC2CCCCC2)nnc1-c1ccccc1`, 8.3%. To `Clc1ccc(Cl)c(N2Cc3cc4c(cc3C2)CN(c2cc(Cl)ccc2Cl)C4)c1` belongs 4.43%; to `CCc1ccc(OCCCCn2ccnc2)cc1`, 62.2% (active); to `CCOC(=O)C(NC(=O)c1ccc(N2CC3CC(C2)c2cccc(=O)n2C3)c(NC(=O)c2cc(OC)cc(OC)c2)c1)C(=O)OCC` (stereo not drawn), -6.03%. As for `CCCCN1C(=O)c2cccc3c(C(C)=O)ccc(c23)C1=O`, the inhibition was 7.62%. Under `COC(=O)c1ccccc1NC1=C/C(=N/S(=O)(=O)c2ccccc2)c2ccccc2C1=O` stands 23.4%; under `COc1ccc2c(c1)CC(c1nc(Nc3ccc4cnccc4c3)c3ccccc3n1)CO2` (stereo not drawn), 55.2% (active). To `CCN1CCN(Cc2c(O)ccc3cc(-c4ccccc4)c(=O)oc23)CC1` belongs 2.19%. Under `O=C(CN(Cc1ccccc1)S(=O)(=O)c1ccc(F)cc1)NCCc1ccccc1` stands -7.64%. Turning to `N#Cc1ccc(/C=N/NC(=O)c2cc([N+](=O)[O-])cc([N+](=O)[O-])c2)cc1`, the inhibition is 66.5% (active). Under `O=C(CN1CCN(C(=O)c2cccs2)CC1)c1cccs1` stands -1.86%; under `O=C(O)CN1C(=O)/C(=C\c2ccc(O)c(Br)c2)SC1=S`, 17.2%.

`CC(=O)NS(=O)(=O)c1ccc(-c2ccc(/C=C3/C(=O)N(CCCO)C(=O)C(C#N)=C3C)o2)cc1`: the inhibition is 3.37%.

Turning to `CC(=O)c1cccc(-c2ncc(C)c(N)n2)c1`, the inhibition was 0.72%. Under `c1ccc(CCCNc2nccc(Nc3ccncn3)n2)cc1` stands 10.6%; under `C=C(C)CN(CC)C(=O)C1CCN(Cc2cc(OC)ccc2OC)CC1`, 33.5%; under `CSc1ccccc1N1C(=O)[C@@H]2C[C@H]1CN2C(=O)CCc1ccc2c(c1)OCO2`, -0.38%. To `COc1ccc(C(=O)N/C(=C\c2cccc([N+](=O)[O-])c2)C(=O)NC(CC(C)C)C(=O)O)cc1` (stereo not drawn) belongs -8.1%; to `Cc1nc(CSc2ccc(-c3ccco3)nn2)cs1`, 5.98%. Under `CCOC(=O)CSc1nc2ccc(Cl)cc2n2cnnc12` stands -5.55%; under `Cc1ccc(NC(=O)COC(=O)CCC(=O)Nc2sc3c(c2C(N)=O)CCC3)cc1F`, 84.3% (active). As to `COC(=O)C1=C(O)/C(=C\c2cccc(O)c2)N=C1C`, the inhibition was 58% (active). Under `O=C(Cc1ccccc1)NC(c1ccc(Cl)cc1)c1ccc2cccnc2c1O` (stereo not drawn) stands -1.99%; under `CCCS(=O)(=O)N1CCN(C(=O)c2cccs2)CC1`, 16.3%; under `CCNCc1ccc(OCC(=O)Nc2ccc(OC)cc2)c(OC)c1`, -12.6%. Under `O=c1oc(-c2cccc3ncccc23)nn1Cc1cccnc1` stands -6.6%; under `COc1cc(CN2CCN(C(=O)C(c3ccccc3)c3ccccc3)CC2)cc(OC)c1OC`, 53.1% (active).

On to `COc1ccc(CN2CCCCC2)c(OC)c1`, for which the inhibition was -6.28%. To `Cc1ccc(C)c(-n2c(SCCN3CCOCC3)nnc2-c2cccnc2)c1` belongs -3.61%; to `COc1cccc(C(=O)N2CCN(C(=O)c3cccc(OC)c3)CC2)c1`, -5.18%.

Turning to `CCOC(=O)C1CCN(C(=O)c2ccc(N3CC4CC(C3)c3cccc(=O)n3C4)c(NC(=O)c3cccnc3)c2)CC1` (stereo not drawn), the inhibition is -0.93%. To `O=C(NN1CCOCC1)c1cccc(F)c1` belongs 0.76%. To `Cc1cccnc1NC(=O)CSc1nnc(COc2ccc(C(C)C)cc2)n1C` belongs 53.7% (active); to `Cc1cc(OCCN2CCOCC2)nc(N2CCOCC2)n1`, 5.58%. To `C/C(N)=C(/C#N)C(=O)COC(=O)c1c2c(nc3ccccc13)/C(=C/c1ccco1)CC2` belongs 81.7% (active). `CCOC(=O)c1ccc(Nc2ncnc3c2cnn3-c2ccccc2)cc1`: the inhibition is 15.3%.

For `Oc1c(C(Nc2ccccn2)c2ccc(OC(F)F)cc2)ccc2cccnc12` (stereo not drawn), the inhibition is 12.2%. Under `CCc1ccc(C(=O)N2CCN3C(=O)[C@H](CO)NC(=O)[C@H]3C2)cc1` stands -8.93%; under `COc1ccccc1N(C(C)=O)C1C=CS(=O)(=O)C1` (stereo not drawn), 1.71%; under `Cc1ccc(/C=C2\N=C(c3cccc(I)c3)OC2=O)cc1`, 12.7%.

For the compound `COc1ccc(C2CC(C(F)(F)F)n3nc(C(=O)Nc4cccc(C)c4)cc3N2)cc1OC` (stereo not drawn), the inhibition is -3.27%.
